BAZ2B block: qHTS Assay for Inhibitors of BAZ2B. Potency, µM (doses to about 114 µM), most hits filed as inhibitors. 360,000 compounds, 4.4% hits. AlphaScreen BAZ2B-H3K14Ac peptide displacement; also: nearly all actives have a fitted effect of over 60% in size
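Protein-peptide AlphaScreen: BAZ2B 50 nM, b-H3K14Ac 50 nM, 1x PBS pH 7.4 + 0.01% Tween-20. Preincubation 30 min RT; cpd 30 min RT (top 110 uM); beads 20 min RT, light-protected.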
HP1b binding inh: HTS for Inhibitors of HP1-beta Chromodomain Interactions with Methylated Histone Tails; Chromobox protein homolog 1 (Homo sapiens), P83916; AlphaScreen HP1-beta / biotin-H3K9me3 peptide binding; Potency, µM (series often up to 114 µM), most hits filed as inhibitors; 390,000 compounds, 0.56% hits; AID 540317, 2011; also: nearly all actives have a fitted effect of over 70% in size
Target sequence (P83916 whole entry, looked up): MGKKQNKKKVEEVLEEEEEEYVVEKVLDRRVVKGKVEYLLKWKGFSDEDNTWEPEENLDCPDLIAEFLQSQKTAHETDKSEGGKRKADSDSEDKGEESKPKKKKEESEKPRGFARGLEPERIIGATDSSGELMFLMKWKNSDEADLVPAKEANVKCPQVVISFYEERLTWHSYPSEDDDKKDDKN
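Compound inhibition of the preformed complex between 50 nM HP1-beta and 50 nM biotinylated H3K9me3 peptide was read by AlphaScreen. Buffer was PBS pH 7.4 with 0.01% Tween-20. Incubations ran 30 min at room temperature, with 10 ug/mL donor/acceptor beads.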
Sfp PPTase inh: qHTS Assay for Inhibitors of Bacillus subtilis Sfp phosphopantetheinyl transferase (PPTase). 4'-phosphopantetheinyl transferase ffp (Bacillus subtilis), Q9F4F7. Biochemical Sfp PPTase activity, qHTS. Potency, µM, hits mostly inhibitors. 310,000 compounds, 3.5% hits;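 also: the enzyme is Sfp with the accession as filed and its product quenches rhodamine fluorescence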
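After 15 min at room temperature with compound, 15 nM Sfp received 5 uM rhodamine-CoA plus 12.5 uM BHQ-2-ybbR (50 mM Hepes pH 7.6, 10 mM MgCl2). Rate came from the fluorescence difference over 30 min, ex 525/em 598 nm.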
JMJD2A Tudor: qHTS Assay for Inhibitors of JMJD2A-Tudor Domain | Lysine-specific demethylase 4A (Homo sapiens), O75164 | AlphaScreen JMJD2A-Tudor / H3K4me3 peptide binding | Potency, µM (doses to about 114 µM), usual class: inhibitors | 390,000 compounds, 4.4% hits; also: nearly all actives have a fitted effect of over 50% in size
L3MBTL1 inh: qHTS Assay for the Inhibitors of L3MBTL1 | AlphaScreen L3MBTL1–H3K9me1 peptide binding | Potency, µM (titrated, usually from 57.1 µM), actives largely listed as inhibitors | 230,000 compounds, 0.66% hits; also: nearly all actives have a fitted effect of over 60% in size
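AlphaScreen proximity signal between nickel-chelate acceptor and streptavidin donor beads (final 10 ug/mL) reports binding of 50 nM L3MBTL1 to 75 nM biotin-H3 K9me1 peptide; complex incubated with compounds 30 min at room temperature; cefsulodin titration as control.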
G9a block: qHTS Assay for Inhibitors of Histone Lysine Methyltransferase G9a | Potency, µM (top dose mostly 102 µM), most hits filed as inhibitors | 350,000 compounds, 8.8% hits | AID 504332, 2011 | Histone-lysine N-methyltransferase EHMT2 (Homo sapiens), Q96KQ7 | G9a H3K9 monomethylation, AlphaScreen, 2 h; also: nearly all actives have a fitted effect of over 75% in size
Target sequence (Q96KQ7 913-1193 limits assumed): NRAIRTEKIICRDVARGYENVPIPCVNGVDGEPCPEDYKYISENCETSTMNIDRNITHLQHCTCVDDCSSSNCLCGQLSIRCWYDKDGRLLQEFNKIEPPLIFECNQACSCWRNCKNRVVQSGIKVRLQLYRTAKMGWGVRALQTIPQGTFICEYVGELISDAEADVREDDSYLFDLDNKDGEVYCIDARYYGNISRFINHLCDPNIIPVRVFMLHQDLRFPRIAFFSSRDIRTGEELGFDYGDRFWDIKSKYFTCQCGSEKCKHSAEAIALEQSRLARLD
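Quantitative HTS format: methyltransferase activity on a biotin-tagged H3K9 peptide is measured by AlphaScreen, using a rabbit anti-monomethyl-H3K9 antibody with streptavidin donor and anti-IgG acceptor beads. Final levels are 20 nM enzyme, 500 nM peptide, 20 uM SAM; 2 h RT.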
A number is an active result; - = inactive; ? = inconclusive; . = not tested or not shown; ! = a repeat was not active; [ ] = dose if it differs, or a comment. Rows were chosen to be rich in hits. Some 12% of all compounds tested hit in one or more screens of this group. Calls follow the shape of the dose curve; as a rule, active = well fitted curve in the direction sought with a large enough effect; inconclusive = small, poorly fitted or top-dose-only effect, or another doubt; inactive = no such curve, though single readings can be large; an effect the other way counts as inactive or inconclusive.

SMILES | BAZ2B block | HP1b binding inh | Sfp PPTase inh | JMJD2A Tudor | L3MBTL1 inh | G9a block
CCc1ccccc1NC(=O)c1nnn(Cc2ccc(Cl)cc2)c1N | - | - | . | - | . | -
O=C(Cn1cnc2onc(-c3ccc(F)cc3)c2c1=O)N1CCN(c2ccccc2F)CC1 | - | - | . | - | . | -
COc1cc(NC(=O)c2ccc3c(c2)S(=O)(=O)N=C2CCCCCN23)cc(OC)c1 | - | - | . | - | - | 50µM
CCc1ccc(-n2c(=O)c3sc4ccccc4c3n(CC(=O)NCc3ccccc3)c2=O)cc1 | - | - | . | - | . | -
CCc1cc(=O)oc2cc(C)c(CN3CCCC(C)C3)c(O)c12 (configuration not stated) | 22.4µM | - | ? | 35.5µM | 11.2µM | ?
Cc1cc([N+](=O)[O-])cc(/C=N/n2c(C)nc3ccccc3c2=O)c1O | 79.4µM | - | - | ? | ? | -
CCc1nnc(NS(=O)(=O)c2ccc(NC(=O)/C=C/c3ccc(OC)cc3OC)cc2)s1 | 56µM | - | - | ? | - | -
CCC(C)C(NC(=O)OC(C)(C)C)C(=O)NC1COC2CC(n3ccc(NC(C)=O)nc3=O)OC12 (configuration not stated) | . | - | - | - | . | .
CCOC(=O)/C(CCC[N+](C)(CC)CC)=N\O | - | ? | - | ? | - | 11µM
COc1cccc(C2C(C(=O)Nc3ccc(C)cc3C)=C(C)Nc3c(C(=O)Nc4cccc(C)c4)cnn32)c1OC (configuration not stated) | - | - | . | - | . | -
O=C(NCc1ccc2c(c1)CCN2C(=O)c1ccc(F)cc1)c1cc2ccccc2[nH]1 | - | - | . | - | . | -
O=C(Nc1nnc(S(=O)(=O)N2CCCC2)s1)c1ccccc1Br | 7.08µM! | - | - | ? | - | ?
COc1ccc(C(=O)NC(=S)Nc2ccc(Cl)c(C(=O)O)c2)cc1 | - | ? | - | - | . | 50.1µM
CC(C)Cn1c(-c2csc(C(C)C)c2)n[nH]c1=S | - | - | - | ? | - | 5µM
Cc1occc1-c1n[nH]c(=S)n1CC(C)C | - | - | - | 5µM | - | 4.5µM
COC(=O)c1cc(OC)c(OC)c(OC)c1NC(=O)c1cc(=O)n(C)c(=O)n1C | - | - | . | - | . | 28µM
Cc1cccc(N2C(=O)CC(N3CCN(Cc4ccc(Cl)cc4)CC3)C2=O)c1 (configuration not stated) | - | - | - | - | . | 40µM
COC(=O)c1nc(NC2=NCCCCC2)n[nH]1 | - | - | - | 79.4µM | - | ?
Cn1c(SCC(=O)c2ccccc2F)nnc1C1CC1 | ? | - | 50µM | - | - | ?
COc1ccc(C(=O)Nc2ccc3c(c2)N(C2CCCC2)C(=O)c2ccccc2S3)cc1OC | - | - | . | - | . | -
CCOC(=O)c1ccccc1NC(=O)CSc1cn(CC(=O)N2CCOCC2)c2ccccc12 | ? | - | . | - | . | -
Cc1ccccc1-c1noc(CSc2nc(-c3ccc(F)cc3)cc(=O)[nH]2)n1 | - | - | . | - | . | -
CCOc1cccc2sc(N(CCCN(C)C)C(=O)c3ccc(S(=O)(=O)N(C)Cc4ccccc4)cc3)nc12 | - | - | 56µM | - | . | ?
O=C(CSc1nc2ccccc2n1S(=O)(=O)c1ccccc1)N1CCCC1 | - | - | - | - | - | 50µM
COc1ccc(N(C(=O)c2ccco2)C(C(=O)NC2CCCC2)c2ccncc2)cc1OC (configuration not stated) | - | - | - | - | . | 71µM
SMILES | BAZ2B block | HP1b binding inh | Sfp PPTase inh | JMJD2A Tudor | L3MBTL1 inh | G9a block
Cc1ccc(Sc2c(C)nn(-c3ccccc3)c2OC(=O)C(C)(C)C)cc1 | - | - | . | - | . | 10µM
CCN(CC)c1ccc(NS(=O)(=O)c2ccc(OC)cc2)cc1 | 39.8µM | - | - | - | - | 15.8µM
OCCN(Cc1cccnc1)Cc1ccccn1 | . | - | . | 50µM | . | .
Cc1c(C(=O)NCC2COc3ccccc3O2)oc2ccc(S(=O)(=O)N3CCOCC3)cc12 (configuration not stated) | - | - | - | - | - | 50.1µM
O=C(c1ccco1)N1CCN(Cc2c(F)cccc2Cl)CC1 | - | - | - | - | . | -
COc1ccc(S(=O)(=O)c2c(SC)nn(CC(=O)Nc3ccc(C)c(Cl)c3)c2N)cc1 | - | - | . | - | . | -
Cn1c(SCC(=O)c2ccccc2)nnc1-c1ccc(O)cc1 | - | - | 79.4µM | - | . | -[12.7 µM]
COc1ccc(C(O)Cn2ccsc2=NC(C)=O)cc1 (configuration not stated) | - | - | - | - | . | 50µM
CCOc1ccc(Oc2ccccc2NC(=O)CN2C(=O)NC3(CCCC3)C2=O)cc1 | - | - | . | - | ? | 56µM
CC[n+]1c(S(=O)(=O)[O-])ccc2ccc(C)cc21 | - | - | - | - | - | -
CCCCc1c(C)nc2ccc(Br)cc2c1SCCC#N | - | . | - | . | - | 28.2µM
Clc1ccc(C2NCCc3sccc32)cc1 (configuration not stated) | - | - | - | - | - | -
CCOc1ccc(C[C@H]2NC(=O)CCSSC[C@@H](C(=O)N3CCC[C@H]3C(=O)N[C@@H](CCCN)C(=O)NCC(N)=O)NC(=O)[C@H](CC(N)=O)NC(=O)[C@H]([C@@H](C)O)NC(=O)[C@H]([C@@H](C)CC)NC2=O)cc1 | . | . | - | . | . | .
N#Cc1ccccc1NC(=O)C(=O)NCC(c1cccnc1)N1CCN(c2ccccc2)CC1 (configuration not stated) | - | - | . | - | . | -
CC(=O)c1ccc(NC(=O)Cn2cc3c(n2)CCCC3)cc1 | - | - | . | - | . | -
COc1cccc(NC(=O)C2CCCN(S(=O)(=O)c3ccc4[nH]c(=O)ccc4c3)C2)c1 (configuration not stated) | - | - | . | - | . | -
Cc1cccn2c(=O)cc(CSc3nnc(NC(=O)COc4ccccc4)s3)nc12 | 28.2µM | - | . | 56.2µM | - | -[12.7 µM]
CCN1c2ccccc2NC2C1C(C(C)=O)C(=O)N2c1ccc(Cl)cc1 (configuration not stated) | ? | - | - | ? | - | 44.7µM
Cc1cccc(N2CCn3c2nc2c3c(=O)n(CCCc3ccccc3)c(=O)n2C)c1 | ? | - | . | - | . | -
COc1ccc(N2CCN(S(=O)(=O)c3ccc(F)c(C(=O)Nc4ccccc4Cl)c3)CC2)cc1 | - | - | . | - | . | -
CC(=O)NCCOc1cccc2ccccc12 | - | - | - | - | - | -[12.7 µM]

Compound activity deposited in PubChem BioAssay by National Center for Advancing Translational Sciences (NCATS).
